Bioassay records from PubChem.
IL-1B inflam inh – blocks inflammasome-driven IL-1 beta release; THP-1 LPS/ATP IL-1B secretion, AlphaLISA, 16 h; active compounds read low; activity change, % at 57.5 µM; actives 4.7% (n = 360,000); AID 743279; in the data active = activity change below about -50%; inconclusive = mostly about -30% to -49%; note: % is set by controls: 0 for no effect and ±100 for the full control effect
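Secreted IL-1B measured by AlphaLISA bead assay after 16 h compound exposure of THP-1 cells; compounds (final up to 57.5 uM) added 1 h before LPS (250 ng/mL) and ATP (1.25 mM) stimulation; lower signal means less secretion.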
HepG2 viability – counter-screen for TGF-b inhibitors: cytotoxicity in HepG2 cells. HepG2 CAGA-GFP viability, ATP luminescence, 18 h. actives 0.76% (n = 410,000). Potency, µM (top dose mostly 46.1 µM), without a hit: top-dose activity change, negative = cytotoxicity, actives largely listed as cytotoxic; note: potency is the fitted concentration of half-maximal effect
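HepG2 CAGA-GFP cells (1000/well, DMEM with 1% FBS) received compound, then TGF-beta at 500 pg/mL final, and were incubated 18 hours at 37 degrees C. Viability was read by CellTiter-Glo luminescence. Media-only wells were set as complete cell-killing and DMSO as no toxicity.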
HT1080-NT tox – kills 2HG-producing HT-1080-NT fibrosarcoma cells; Potency, µM (doses to about 46.1 µM), inactives show at the top dose activity, negative = less viability, actives largely listed as cytotoxic; HT-1080-NT fibrosarcoma viability, CellTiter-Glo ATP luminescence, 48 h; actives 1.6% (n = 360,000);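 note: NT is the 2HG producing partner of a matched IDH1 knockdown line; potency is the fitted concentration of half-maximal effect; 0% = DMSO-treated cells and -100% = media-only wells without cells; nearly all actives have a fitted effect of over 55% in size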
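Toxicity toward the 2HG-producing NT line was scored as %Activity, normalised to DMSO and no-cell wells, from CellTiter-Glo luminescence after 48 hours' treatment.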
TGFb SMAD3 inh – inhibitors of TGF-b signaling | HepG2 CAGA-GFP TGF-b/SMAD3 reporter, GFP fluorescence, 18 h; TGF-beta stimulated, 500 pg/mL final | Potency, µM (series often up to 46.1 µM), without a hit: at the top dose activity, negative = inhibition, hits mostly inhibitors | actives 1.2% (n = 410,000); note: potency is the fitted concentration of half-maximal effect; % is set by controls: 0 for no effect and ±100 for the full control effect; nearly all actives have a fitted effect of over 65% in size
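Using HEPG2 CAGA-GFP reporter cells at 1000 cells/well, we pinned test compounds, stimulated with recombinant TGF-beta (500 pg/mL final) and measured total well GFP after 18 h.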
HT1080 IDH1KD tx – kills HT-1080 cells with IDH1 knockdown; actives 2% (n = 360,000); HT-1080 IDH1 knockdown viability, ATP luminescence, 48 h; AID 686971; Potency, µM (titrated, usually from 46.1 µM), inactives show at the top dose activity, negative = toxicity, usual class: cytotoxic;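 note: potency is the fitted concentration of half-maximal effect; 0% = DMSO wells and -100% = cell-free medium wells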
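Knockdown cells (IDH1KD HT-1080) received compounds 2 h after plating at 750 cells/well and were kept 48 h at 37 °C in 5% FBS RPMI. A CellTiter-Glo luminescence read gave % activity for curve fitting.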
Giardia kill – kills Giardia lamblia; Giardia lamblia trophozoite viability; activity change, % at 7.66 µM, hits read low; actives 0.15% (n = 340,000); AID 540267; in the data active = activity change below about -80%; inconclusive = between about -30% and that limit;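 note: parasites exposed to compound for two days anaerobically before the ATP read; % is set by controls: 0 for no effect and ±100 for the full control effect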
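Viability, read as ATP luminescence: trophozoites at 100 cells/well, compound added, 48 hrs anaerobic at 37 deg C, then 15-30 min room-temperature development before reading.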
Starred values were filed as active, the others as inactive; ? = inconclusive; / = no result shown; [ ] = another dose, or the depositor's remark. The list is not random: actives were taken first. Their share in the collection is about 6.5%. Unless noted, calls come from the whole dose curve; as a rule, active = well fitted curve in the direction sought with a large enough effect; inconclusive = small, poorly fitted or top-dose-only effect, or another doubt; inactive = no such curve, though single readings can be large; an effect the other way counts as inactive or inconclusive.

SMILES | IL-1B inflam inh | HepG2 viability | HT1080-NT tox | TGFb SMAD3 inh | HT1080 IDH1KD tx | Giardia kill
Cc1ccc(-c2csc3ncnc(SCC(=O)Nc4nnc(C)s4)c23)cc1 | 27 | -2% | 10% | -1% | 5% | 2
COC(=O)c1c(NC(=O)CSc2n[nH]c(N)n2)sc(C)c1C | -11 | -16% | -12% | 1% | -5% | 37
Oc1ccc(C[C@@H]2CNCCN2CCC23CC4CC(CC(C4)C2)C3)cc1 | -11 | -108% | ? | ? | 23µM* | -14
O=C(CCC1CCCC1)Nc1cc(Cl)ccc1N1CCOCC1 | -57* | -5% | -2% | 4% | -8% | ?
Cc1ccc2cccc(OCCCOc3ccccc3F)c2n1 | -56* | -26% | -5% | -9% | -7% | -21
CCOC(=O)c1sc(N(Cc2ccccc2)C(=O)CSc2ncn[nH]2)nc1C | -52* | -9% | -20% | 4% | -24% | 1
OC(c1ccc(F)c(F)c1)c1nc(-c2ccc(F)c(Cl)c2)cs1 (stereo not drawn) | -12 | -45% | -25% | ? | ? | /
COc1ccccc1-c1cc(C(F)(F)F)nc(N2CCCCC2)n1 | 27 | 4% | 5% | -22% | 13% | 7
O=C(NNC(=S)Nc1cccc(Cl)c1)c1ccccc1OC(F)F | 25 | 4.5µM* | ? | 13µM* | ? | -4
CCCc1nc2ccccc2c(=O)n1/N=C/c1c(C)[nH]n(-c2ccc(C)cc2)c1=O | 44 | -89% | 16µM* | ? | 18µM* | -16
Cc1ccc(Cn2c(C(CO)Nc3nc(-c4ccc(Cl)c([N+](=O)[O-])c4)cs3)nc3ccccc32)cc1 (stereo not drawn) | ? | -40% | ? | 16µM* | -26% | ?
COc1ccc(-c2cc(C(F)F)n3ncc(C(=O)N4CCN5CCCC5C4)c3n2)cc1 (stereo not drawn) | -65* | -17% | 9% | ? | 1% | -9
CC(C)Cn1c(SCC(=O)N2CCN(S(=O)(=O)c3ccccc3)CC2)nc2ccccc21 | -52* | -2% | -15% | ? | -1% | 14
Cc1ccc(C2=NN(C(=O)CSc3nccn3C)C(c3ccco3)C2)cc1 (stereo not drawn) | ? | -1% | 18µM* | -11% | 15µM* | 7
Oc1ccc(/C=N/Nc2cccc3cccnc23)c(O)c1 | -77* | -52% | ? | ? | -14%[9.24 µM] | 8
Cc1ccc(-n2cc(CN3CCC(O)(c4ccccn4)CC3)c(-c3ccc(F)cc3)n2)cc1 | -103* | -51% | 16µM* | ? | ? | -11
O=C1Nc2ccccc2N=C(c2ccccc2)C1N1CCOCC1 (stereo not drawn) | -18 | 7% | -1% | -20% | -4% | 6
CN(C)c1ccc(C=c2c3cc(O)ccc3n3c2cc(-c2ccccc2)[n+]3C)cc1 | -105* | -58% | -27% | 11µM* | ? | 0
COC(=O)c1ccccc1-c1ccc(/C=N/Nc2nc(N3CCCC3)nc(N3CCCC3)n2)o1 | -91* | -39% | ? | 13µM* | ? | -18
CN1CCN(C(=S)NC(=O)c2ccc(-c3ccccc3)cc2)CC1 | -28 | -28% | 1% | ? | -3% | 7
COc1ccccc1NC(=O)c1cc2ccc(O)cc2o/c1=N\O | -63* | -44% | ? | -13% | ? | -4
Cc1ccc2cc(CN(CCc3ccccc3)C(=S)NCCCN(C)C)c(=O)[nH]c2c1 | ? | -89% | 26µM* | ? | ? | -3
COc1ccc(OC)c(NC(=O)Cn2cc(C=O)c3ccccc32)c1 | 46 | -30% | -19% | 10µM* | -11% | 20
O=C1NC[C@H](Cc2ccccc2)N(CCc2cc(C(F)(F)F)cc(C(F)(F)F)c2)C1=O | / | / | -17% | / | -23% | /
O=C(Nc1ccc(F)c(Cl)c1)C1Cc2c(-c3ccccc3Oc3ccccc3)ccnc2O1 (stereo not drawn) | ? | -26% | 13µM* | ? | 0% | /
Cc1ccccc1NS(=O)(=O)c1ccc(C(=O)NCc2ccccc2CN2CCCC2)cc1 | ? | -34% | -8% | 0% | -18% | /
CCCC1CC(C)(c2csc(Nc3ccc(OCC)cc3)n2)OC1=O (stereo not drawn) | -2 | -28% | -25% | ? | -23% | 4
